Each structure is given as a SMILES string. Values without a mark were called inactive. The rule behind the calls is not given here.

Sequence of Pantothenate synthetase (Mycobacterium tuberculosis (strain ATCC 25618 / H37Rv)) (P9WIL5 whole entry, looked up): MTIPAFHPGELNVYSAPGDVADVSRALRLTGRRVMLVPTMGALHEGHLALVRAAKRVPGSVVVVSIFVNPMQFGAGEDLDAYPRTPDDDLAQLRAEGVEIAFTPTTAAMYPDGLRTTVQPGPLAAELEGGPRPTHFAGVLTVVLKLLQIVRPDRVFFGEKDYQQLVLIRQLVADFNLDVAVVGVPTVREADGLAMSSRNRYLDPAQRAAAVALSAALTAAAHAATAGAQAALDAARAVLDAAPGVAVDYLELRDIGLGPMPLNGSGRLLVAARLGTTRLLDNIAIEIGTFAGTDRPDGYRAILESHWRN

The test addresses Pantothenate synthetase (Mycobacterium tuberculosis (strain ATCC 25618 / H37Rv)) (UniProt P9WIL5). In words: Recombinant Mtb pantothenate synthetase (PanC) inhibitors, coupled enzyme, confirmatory (AID 375).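 Note: 0% = full reaction with vehicle and 100% = no enzyme background.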 Conditions: coupled enzyme assay; at 10 µM, hits give high values.
For the compound `CC(=O)Nc1cccc(NC(=O)c2ccco2)c1`, the inhibition was 0%.

On to `CC1=C(C(=O)OCc2ccccc2)C(c2ccco2)n2ncnc2N1` (centres undefined), for which the inhibition was 0%.

`COCC(=O)NC(c1ccccc1)c1ccccc1`: the inhibition was 7%.

Turning to `Cc1ccc2c(COn3nnc4ccc(S(=O)(=O)N(C)C)cc43)cc(=O)oc2c1C`, the inhibition was 3%.

`COc1ccc(Oc2nc(Oc3ccc(OC)cc3)nc(Oc3ccc(OC)cc3)n2)cc1`: the inhibition was 0%.

Take `CC(O)CN1C(=O)C(CC(=O)Nc2ccc(Cl)cc2)SC1=Nc1ccccc1` (centres undefined): the inhibition is 0%.

`N#C/C(=C(/O)CN1CCOCC1)c1nc2ccccc2s1`: the inhibition was 0%.

For the compound `O=C(O)C1C2C=CC3(CN(C4CCCC4)C(=O)C13)O2` (centres undefined), the inhibition was 4%.

Turning to `CC(C)CCNC(=O)C(c1ccco1)N(CC1CCCO1)C(=O)Cn1nnc2ccccc21` (centres undefined), the inhibition is 0%.

Take `COC(=O)CN(c1ccc(C)c(Cl)c1)S(C)(=O)=O`: the inhibition is 0%.

Turning to `Nc1cccc(C(=O)O)c1`, the inhibition is 0%.

On to `Clc1ccc(Nc2ncnc3c2cnn3-c2ccccc2)cc1`, for which the inhibition was 6%.

For `COC(=O)c1[nH]c2ccc(F)cc2c1NS(=O)(=O)c1ccc(OC)cc1OC`, the inhibition is 14%.

For `C=CCN(CC=C)C(=O)Nc1cc(Cl)ccc1OC`, the inhibition was 0%.

In the case of `Cn1c(=O)[nH]c(=O)c2c1nc(NC1CCCCC1)n2CC(=O)NC1CCCCC1`, the inhibition is 0%.

Turning to `COc1ccc(C2C(C(=O)c3sc(C)nc3C)=C(O)C(=O)N2CCN2CCOCC2)cc1` (centres undefined), the inhibition was 0%.

For `CN1CCN(C(=O)CCC(=O)c2ccc(F)cc2)CC1`, the inhibition is 9%.

`O=S(=O)(c1ccc2nc(Cc3cccc(C(F)(F)F)c3)[nH]c2c1)N1CCOCC1`: the inhibition is 0%.

On to `Cc1cc(NC(=O)c2cccc(S(=O)(=O)N3CC(c4ccccc4)CC3=O)c2)no1` (centres undefined), for which the inhibition is 2%.

Take `Cc1ccc2c(c1C)NC(=O)C2(O)CC(=O)c1ccc2c(c1)OCO2` (centres undefined): the inhibition is 0%.

With `CCc1n[nH]c2c1C(=O)CC(C)(C)C2`, the inhibition is 2%.

Regarding `COc1cccc(-n2nc(C(=O)Nc3ccc4c(c3)OCO4)c3ccccc3c2=O)c1`, the inhibition is 0%.

`CC1=Nn2c(nnc2-c2cc(-c3ccccc3)n[nH]2)SC1`: the inhibition is 0%.

Consider `CCCCn1c(CN2CCN(c3cccc(Cl)c3)CC2)nc2c1c(=O)n(C)c(=O)n2C`, for which the inhibition was 6%.

For `CCN(CC)CCCNc1oc(-c2cccc(Cl)c2)nc1C#N`, the inhibition is 0%.

Consider `Cc1cc(NS(=O)(=O)c2ccc(NC(=O)COc3ccc(Cl)cc3)cc2)no1`, for which the inhibition is 9%.

For `O=C(OCC#CCSc1nnc(-c2ccccc2)o1)c1cccs1`, the inhibition is 0%.

As to `CCOC(=O)c1ccc(-n2c(C)nc3c(cnn3-c3ccccc3C)c2=O)cc1`, the inhibition was 0%.

Turning to `CC(C)(C)C1=Nn2c(nnc2-c2n[nH]c3c2CCC3)SC1`, the inhibition was 8%.

`CS(=O)(=O)Nc1ccc([N+](=O)[O-])cc1Oc1ccccc1`: the inhibition is 0%.

Turning to `O=C(CSc1nnc2ccccn12)c1ccccc1`, the inhibition is 0%.

For the compound `CC(C)OC(=O)c1ccc(OC(=O)c2cccnc2)cc1`, the inhibition was 0%.

In the case of `CCN(CC)CCOC(=O)C1(c2ccc(OC)c(OC)c2)CCCC1`, the inhibition is 12%.

Regarding `CC(c1ccccc1)N1C(=O)c2ccc(C(=O)NCc3ccco3)cc2C1=O` (centres undefined), the inhibition is 1%.

With `Cc1ncc(CO)c2c1OC(C)(C)OC2`, the inhibition was 0%.

As for `CCN(C(=O)c1c(-c2ccccc2)noc1C)c1ccccc1`, the inhibition was 0%.

Turning to `COc1ccccc1OCc1ccc(C(=O)NC(C)(C)C)o1`, the inhibition is 2%.

Turning to `O=C(OC1CCc2ccccc2C1=O)c1ccccc1O` (centres undefined), the inhibition is 0%.

On to `CCN(c1ccc2c(c1)OCO2)S(=O)(=O)c1cc(Br)cc2c1N(C(=O)C1CC1)CC2`, for which the inhibition is 0%.
